The sample as a whole holds a higher share of hits than the screen did.
14-3-3g Raf = modulators of 14-3-3 gamma protein binding, primary screen, biochemical, fluorescence polarization; FP, 14-3-3gamma / TMR-pS259-Raf peptide binding; 0.19% of 160,000 active; inhibition, % at 40 µM; in the data active means inhibition above about 30%
Target sequence (P61981 whole entry, looked up): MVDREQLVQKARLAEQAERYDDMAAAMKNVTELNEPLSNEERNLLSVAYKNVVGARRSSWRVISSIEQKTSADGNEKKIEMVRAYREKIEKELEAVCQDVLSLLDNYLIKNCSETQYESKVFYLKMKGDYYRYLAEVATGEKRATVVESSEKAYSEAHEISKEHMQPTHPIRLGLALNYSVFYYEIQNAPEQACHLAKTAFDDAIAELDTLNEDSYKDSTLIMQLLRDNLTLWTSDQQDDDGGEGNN
Large screens that a line does not name were inactive.

C=CCSc1nnc2c(n1)OC(c1cccc(O)c1)Nc1ccccc1-2 (stereo unspecified)	none
CCN(C(=O)CCS(=O)(=O)c1ccc(OC)cc1)c1ccccc1	none
O=C(Nc1ccc(Cl)cc1)C(NS(=O)(=O)c1ccc(Br)s1)c1ccccc1 (stereo unspecified)	none
C=CCn1c(SCC(=O)Nc2ccc(Br)cc2)nnc1-c1cccs1	none
O=C(Nc1cccc2ccccc12)C1C(c2ccccc2)=C1c1ccccc1	none
Cc1ccc(C2C=C(c3cccs3)Nc3nnnn32)cc1 (stereo unspecified)	14-3-3g Raf 37
O=C(c1cnc2sccn2c1=O)N1CCN(C(c2ccccc2)c2ccccc2)CC1	none
O=C1c2ccccc2-c2c(Nc3ccccc3)c(=O)[nH]c3cccc1c23	14-3-3g Raf 92
Cc1cc(C)cc(-n2ccnc2SCC(=O)Nc2c(C)cc(C)cc2C)c1	none
Cc1cc(NC(=O)c2ccc(NS(=O)(=O)c3c(C)noc3C)cc2)ccc1Br	none
COc1ccccc1NC(=O)c1cc2ccccc2c(C=Nc2ccc(Cl)cc2)c1O	none
O=C(CN1C(=O)CSc2ccc(S(=O)(=O)N3CCCC3)cc21)NC1CCCC1	none
CCOc1ccc(-n2c(SCC(=O)Nc3ccc([N+](=O)[O-])cc3)nc3c(c2=O)SCC3)cc1	none
O=C(Nc1cccc(Cl)c1)c1ccc(F)c(S(=O)(=O)N2CCCc3ccccc32)c1	none
Cc1ccc2cc3cc(C(=O)N4CCC(C)CC4)oc3nc2c1	none
CC(C)CCNC(=O)C1CCCN(S(=O)(=O)N2CCC(C)CC2)C1 (stereo unspecified)	none
COc1ccc(C=Nc2ccc3ncccc3c2)cc1	none
C=CCn1c(SC(C)C)nc2c(c1=O)C1(CCCCC1)Cc1ccccc1-2	none
CCCOC(=O)c1ccc(NC(=O)c2c(O)c3cccc4c3n(c2=O)CCC4)cc1	none
CCOc1ccc(N=Cc2c(O)c(C(=O)Nc3ccccc3)cc3ccccc23)cc1	14-3-3g Raf 71
C=CCN(CC=C)C(=O)c1c(NC(=O)c2ccccc2C)sc2c1CCCCC2	none
Cc1ccc2cc3cc(C(=O)N4CCC(N5CCCCC5)CC4)oc3nc2c1	none
COc1ccc(C(=O)Oc2ccc(C=Nc3ccccc3)cc2[N+](=O)[O-])cc1	none
CCSc1nnc2c(n1)OC(c1ccc(CC)cc1)Nc1ccccc1-2 (stereo unspecified)	none
O=C(C1=C(O)C(=O)N(c2nncs2)C1c1cccc(Br)c1)c1cccs1 (stereo unspecified)	14-3-3g Raf 84
CCOC(=O)c1cnc2c(C)cc(Cl)cc2c1NCc1cccnc1	none
CCOc1ccc2cc(C3=NN(C(=O)CCC(=O)O)C(c4ccc(C)cc4)C3)c(=O)[nH]c2c1 (stereo unspecified)	none
CCOC(=O)c1c(NC(=O)c2cc(-c3cccs3)on2)sc(C)c1C	none
CCCCCSc1nnc2c(n1)OC(c1cccc(C)n1)Nc1ccccc1-2 (stereo unspecified)	14-3-3g Raf 36
CSc1nnc2c3ccccc3n(CCc3ccccc3)c2n1	none
O=C(CSc1nccn1-c1cccc(Cl)c1)NC1CCCCC1	none
COc1ccccc1NC(=O)c1coc(=O)c2ccccc12	none
CCOC(=O)c1sc(NC(=O)c2ccc(S(=O)(=O)N3CC(C)CC(C)C3)cc2)nc1-c1ccccc1 (stereo unspecified)	none
CCOC(=O)c1[nH]c2c(c1C)C(=O)CC(c1ccc(C)cc1)C2 (stereo unspecified)	none
CCCCCCSc1nnc2c(n1)OC(c1ccsc1)Nc1ccccc1-2 (stereo unspecified)	none
O=C(C1CCC1)N1CCc2cc(S(=O)(=O)NCCCN3CCCCC3)ccc21	none
O=C(O)CC(C(=O)OC1CCCCC1)N1CCOCC1 (stereo unspecified)	none
CC(C)OCCCNC(=O)c1cc(Nc2cccc(C(F)(F)F)c2)nc2ccccc12	none
C=CCSc1nnc2c(n1)OC(C)(C)Nc1ccc(Br)cc1-2	14-3-3g Raf 112
CCN1C2=C(C(=O)CC(C)(C)C2)C(c2ccc(O)c(Cl)c2)C2=C1CC(C)(C)CC2=O	none
COc1cc(OC)cc(-c2nnc(NC(=O)c3ccc(S(=O)(=O)N4CCCCC4C)cc3)o2)c1 (stereo unspecified)	none
COc1ccc(C2CC(c3ccc(-c4ccccc4)cc3)Nc3nnnn32)cc1 (stereo unspecified)	none
O=C1c2ccccc2C(=O)c2cc(O)ccc21	none
COc1ccc2cc3cc(C(=O)N4CCC(N5CCCCC5)CC4)oc3nc2c1	14-3-3g Raf 46
Cn1c(=O)c2cn(-c3cccc([N+](=O)[O-])c3)cc2n(C)c1=O	none
CCN1CCN(CCCNC(=O)c2cc3cc4ccc(C)cc4nc3o2)CC1	none
C=CCSc1nnc2c(n1)OC(c1ccccc1C)Nc1ccccc1-2 (stereo unspecified)	none
O=[N+]([O-])C1=Cc2cc(Br)ccc2OC1c1ccc2c(c1)OCO2 (stereo unspecified)	none
CCOC(=O)c1sc(=NC(=O)c2cc([N+](=O)[O-])ccc2Cl)n(C)c1C	none
CCSc1nnc2c(n1)OC(c1cccc(C)n1)Nc1ccccc1-2 (stereo unspecified)	none
Cc1ccc(N=Cc2cc(Cl)cc([N+](=O)[O-])c2O)c(O)c1	none
O=C(Nc1ccccc1Cl)c1ccc(F)c(S(=O)(=O)N2CCCc3ccccc32)c1	14-3-3g Raf 31
CN(C(=O)c1cnccn1)C1(C(=O)NC2CCCCC2)CCCCC1	none
CCCCCCSc1nnc2c(n1)OC(C)Nc1ccccc1-2 (stereo unspecified)	14-3-3g Raf 44
CCCSc1nnc2c(n1)OC(c1cc3c(cc1Cl)OCO3)Nc1ccccc1-2 (stereo unspecified)	none
CCSc1nnc2c(n1)OC(c1ccc(N(CC)CC)cc1)Nc1ccccc1-2 (stereo unspecified)	14-3-3g Raf 39
CC1(C)CC(=O)c2c(nc3ccccc3c2NCc2ccccc2)C1	none
Cc1ccc2cc3cc(C(=O)N4CCN(c5ccc(F)cc5)CC4)oc3nc2c1	14-3-3g Raf 67
COc1cccc2c1OC1(C)CC2NC(=O)N1c1cccc(C(=O)N2CCN(c3cccc(C)c3C)CC2)c1 (stereo unspecified)	none
Cc1cc(C)cc(-n2ccnc2SCC(=O)NC2CCCC2)c1	14-3-3g Raf 31
COc1ccccc1OCC(=O)Nc1ccc(-c2nnc(-c3ccccc3)o2)cc1	none
CSc1nnc2c3ccccc3n(Cc3ccccc3)c2n1	none
Cc1ccc2cc3cc(C(=O)N4CCN(c5cccc(C)c5C)CC4)oc3nc2c1	14-3-3g Raf 57
CC(=O)c1cccc(NS(=O)(=O)c2cc(C(=O)c3ccc(Br)cc3)ccc2C)c1	none
COc1ccc(OC)c(NC(=O)c2cc3c(n(-c4ccc(Cl)cc4)c2=O)CCCC3=O)c1	none
Cc1c(NC(=O)c2ccccc2)cc(S(=O)(=O)c2ccc(Cl)cc2)c(O)c1C	none
COc1ccc(OC)c(NC(=O)COc2cc(C)ccc2C(C)C)c1	14-3-3g Raf 74
CCCC(=O)c1cn(CC(=O)OC)c2ccccc12	none
O=C(Nc1nccs1)C1CC2c3ccccc3C1c1ccccc12 (stereo unspecified)	none
CC(=O)Nc1ccc(N=Cc2c(OC(=O)c3cccc4ccccc34)ccc3ccccc23)cc1	none
Cc1cccc(C2C=C(c3ccc(Cl)cc3)Nc3nnnn32)c1 (stereo unspecified)	none
CC(C)(C)c1cc2oc3c(c2cc1OC(=O)c1ccco1)CCCC3	none
Cc1cccc(N(CC(=O)Nc2c(C)cccc2C)S(=O)(=O)c2ccccc2)c1C	none
Cc1nnc(-c2ccccc2)nn1	14-3-3g Raf 86
CCOc1ccc(-c2n[nH]c(=S)n2CC)cc1	none
O=C(O)C1Cc2c([nH]c3ccccc23)CN1 (stereo unspecified)	none
COc1cccc(Oc2cc([N+](=O)[O-])cc3c2C(=O)Nc2ccccc2O3)c1	14-3-3g Raf 61
CCN1C(=O)c2ccccc2Sc2ccc(C(=O)NC3CCCC3)cc21	none

High-throughput results deposited in PubChem BioAssay by Emory University Molecular Libraries Screening Center.
